According to the supplement of paper PMC12636033:
± gives the standard deviation of the averaged measurements. In all, about 33,000 sequences were measured (“E-score (rank enrichment, -0.5 to 0.5)”: median about -0.0068, highest 2% from about 0.24 on). Only a selection was taken, and the highest values are over-represented in it overall.

system: muMax20 (Max(13-93) K31hArg/K57hArg, M65Nle); assay: PBM 8-mer E-score (E-score (rank enrichment, -0.5 to 0.5)); higher = stronger preferential binding
Method: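 Protein binding microarray (universal PBM chip covering all 10-mers in fixed probe flanks) with chemically synthesized human Max(13-93) bHLH-LZ analogs (not full-length Max) bearing noncanonical residues (hArg, Tha, Aib, Nle at 65) and aromatic Cys staples. Read-out per 8-mer (and its reverse complement): E-score (rank-based enrichment, -0.5 to 0.5) and Z-score of median probe intensity.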

| Sequence | PBM 8-mer E-score |
| --- | --- |
| ATAAACTA | 0.276 ± 0.041 |
| AGTACACA | 0.22 ± 0.037 |
| TGGTACAA | 0.253 ± 0.084 |
| ATATTATC | 0.0756 ± 0.14 |
| CACAACAA | 0.205 ± 0.098 |
| GACCCAAC | -0.034 ± 0.061 |
| CTAATCAG | -0.0349 ± 0.028 |
| GTAAGGCA | 0.203 ± 0.12 |
| ACGTGACA | 0.312 ± 0.043 |
| AAATAATT | 0.242 ± 0.046 |
| AAACGCGT | 0.0946 ± 0.058 |
| ATAACTAG | 0.0985 ± 0.14 |
| ACCTTGTA | 0.238 ± 0.077 |
| AATATAAT | 0.156 ± 0.065 |
| CATGATAA | 0.263 ± 0.034 |
| ACACGTGT | 0.469 ± 0.029 |
| CCTGCCCC | -0.167 ± 0.078 |
| GAGGGGCC | -0.0409 ± 0.045 |
| TATTACAA | 0.236 ± 0.041 |
| CCCTTATA | 0.199 ± 0.086 |
| ATTCTAGA | 0.0758 ± 0.1 |
| CCTCGACA | -0.0844 ± 0.042 |
| AGGGGGCA | -0.0171 ± 0.019 |
| AGTTTATC | 0.138 ± 0.08 |
| CTATATAG | 0.134 ± 0.082 |

| Sequence | PBM 8-mer E-score |
| --- | --- |
| ACACGTCG | -0.148 ± 0.048 |
| CATCTTCC | 0.14 ± 0.005 |
| AAACGGCC | 0.294 ± 0.093 |
| AAAAACCT | 0.25 ± 0.024 |
| TATGATAA | 0.181 ± 0.063 |
| AAATTATA | 0.173 ± 0.054 |
| CCAGCTCG | -0.23 ± 0.058 |
| CCGTGACG | -0.149 ± 0.01 |
| TATATACA | 0.178 ± 0.03 |
| CCCTGCAC | -0.03728 ± 0.00027 |
| ATAATTTA | 0.244 ± 0.038 |
| ATCAATGA | 0.164 ± 0.044 |
| ATAAAAAC | 0.109 ± 0.079 |
| AAATAAAA | 0.252 ± 0.023 |
| ACACAAAC | 0.25 ± 0.056 |
| ATAAATAT | 0.319 ± 0.01 |
| CTTATTTC | 0.24 ± 0.14 |
| ATACATCA | 0.21 ± 0.061 |
| AACCTTCC | 0.0123 ± 0.0059 |
| CCATCAGC | -0.0581 ± 0.017 |
| CTGGAGCC | -0.177 ± 0.015 |
| AAAGTCCG | -0.148 ± 0.0098 |
| GACGTGTA | 0.0986 ± 0.0068 |
| AAGCTGTA | 0.111 ± 0.038 |
| CCGTTTCC | 0.0806 ± 0.018 |

| Sequence | PBM 8-mer E-score |
| --- | --- |
| AACAAAAA | 0.14 ± 0.044 |
| GTATGTGA | 0.0146 ± 0.021 |
| CACTCGCG | -0.0815 ± 0.047 |
| GGAGGGCA | 0.044 ± 0.11 |
| GCAGATGA | 0.0628 ± 0.064 |
| ACATCATG | 0.07 ± 0.031 |
| AACGTGTA | 0.2 ± 0.026 |
| AACCCATC | -0.108 ± 0.085 |
| AAACGTGG | 0.201 ± 0.0053 |
| TGCGGCAA | 0.0884 ± 0.051 |
| CAAATGTA | 0.195 ± 0.11 |
| GTGCCCTA | -0.0334 ± 0.02 |
| TATTAGAA | 0.268 ± 0.0096 |
| ATAAGGAA | 0.0142 ± 0.076 |
| CTCGGGTC | -0.292 ± 0.04 |
| AACAAATT | 0.269 ± 0.049 |
| CACCCCAA | 0.206 ± 0.015 |
| GCGGCATA | -0.00641 ± 0.021 |
| AGTGTATC | 0.123 ± 0.049 |
| ATAATAGA | 0.0729 ± 0.052 |
| GGCCCTAA | 0.0586 ± 0.04 |
| ACAACAAC | 0.125 ± 0.024 |
| ATTCATTG | 0.148 ± 0.014 |
| TATTATCA | 0.161 ± 0.013 |
| ATAAACTG | 0.0137 ± 0.077 |

| Sequence | PBM 8-mer E-score |
| --- | --- |
| TCGTGAAA | 0.0589 ± 0.081 |
| GGGATGGA | 0.0386 ± 0.042 |
| AATGTGGG | 0.142 ± 0.14 |
| AAATATAA | 0.218 ± 0.046 |
| CATGCATG | 0.3719 ± 0.0024 |
| CCCATTAA | -0.0202 ± 0.017 |
| GGAATTAA | 0.1996 ± 0.0018 |
| CATATAAG | 0.154 ± 0.076 |
| ATATAACC | 0.171 ± 0.041 |
| GAATTCCA | 0.017 ± 0.13 |
| ACCCGAGG | -0.1291 ± 0.0004 |
| AACAAGAT | 0.22 ± 0.029 |
| CATGTTTC | 0.143 ± 0.045 |
| ACGTGGAT | 0.342 ± 0.012 |
| AATTAATG | 0.139 ± 0.05 |
| AATGTGAA | 0.211 ± 0.056 |
| CCGTGTTC | 0.00613 ± 0.046 |
| CACGTGCG | 0.462 ± 0.035 |
| CAATAATG | 0.117 ± 0.023 |
| ATTAACAC | 0.287 ± 0.029 |
| CAGTCACC | -0.064 ± 0.14 |
| CTTGTAAA | 0.217 ± 0.015 |
| CTATACGC | -0.00851 ± 0.07 |
| ATGTATCG | 0.213 ± 0.065 |
| AATTAACA | 0.244 ± 0.008 |

| Sequence | PBM 8-mer E-score |
| --- | --- |
| CACGAATG | 0.101 ± 0.063 |
| CGTATTTA | 0.248 ± 0.068 |
| GCCCCTAA | -0.0669 ± 0.16 |
| AACCCCCA | -0.337 ± 0.0059 |
| AGAATATC | 0.129 ± 0.027 |
| ATCATAAT | 0.288 ± 0.047 |
| AATATAAA | 0.324 ± 0.012 |
| ATACCAAC | 0.271 ± 0.01 |
| CAAAGGCC | 0.0435 ± 0.035 |
| TATTAACA | 0.128 ± 0.13 |
| CTAGAGCC | -0.187 ± 0.036 |
| CTCTCCCA | 0.00928 ± 0.07 |
| AATGTTGG | 0.0876 ± 0.073 |
| AGCGTGGA | 0.045 ± 0.011 |
| GGTGTGTA | 0.159 ± 0.11 |
| ACTTGATA | 0.242 ± 0.033 |
| AATTGGGC | 0.0726 ± 0.029 |
| CGCACGCG | 0.171 ± 0.035 |
| ATATTCAT | 0.287 ± 0.04 |
| AACGTGGA | 0.162 ± 0.015 |
| AATGGTAC | 0.0908 ± 0.11 |
| CAACGTGG | 0.11 ± 0.046 |
| TAAGTGTA | 0.159 ± 0.064 |
| AAGATAAG | 0.15 ± 0.031 |
| ACCCAATA | 0.132 ± 0.054 |

| Sequence | PBM 8-mer E-score |
| --- | --- |
| GACGTGGC | -0.0512 ± 0.032 |
| GCCAATTA | -0.00292 ± 0.022 |
| CAAACGGC | -0.242 ± 0.0069 |
| ATAATAAA | 0.217 ± 0.023 |
| CAACTATA | 0.108 ± 0.0066 |
| CAAGGCCG | -0.0484 ± 0.016 |
| ATTAATCC | 0.154 ± 0.022 |
| CTCGTCCA | -0.0336 ± 0.048 |
| CGTTATAA | 0.133 ± 0.02 |
| GAGTTATA | 0.173 ± 0.0073 |
| ACACATAT | 0.184 ± 0.053 |
| AAAAGACA | 0.237 ± 0.011 |
| CGCATAAC | 0.153 ± 0.039 |
| CTGTGATA | -0.0301 ± 0.17 |
| CATGGTAA | 0.297 ± 0.052 |
| CGTTATAC | 0.036 ± 0.026 |
| AGCATGTG | 0.276 ± 0.029 |
| CAGCAGGG | -0.114 ± 0.086 |
| CCCGCCCA | 0.317 ± 0.073 |
| GCTTGACC | -0.013 ± 0.069 |
| CAAGAACA | -0.0329 ± 0.2 |
| AATATATT | 0.244 ± 0.0097 |
| ACAATGCG | 0.0438 ± 0.031 |
| ATGTGTGG | 0.104 ± 0.095 |
| TTGTACAA | 0.284 ± 0.073 |

| Sequence | PBM 8-mer E-score |
| --- | --- |
| AACCAGTT | 0.0717 ± 0.038 |
| ACTCTGAG | -0.217 ± 0.068 |
| CGGGGCGA | -0.112 ± 0.037 |
| CCTCCACG | -0.0554 ± 0.048 |
| CCGTGTCG | -0.1658 ± 0.00081 |
| TAACGGTA | 0.204 ± 0.011 |
| AATTTATC | 0.205 ± 0.02 |
| AAACCCAT | 0.0906 ± 0.057 |
| ACATGAAC | 0.0854 ± 0.018 |
| CCAATCCG | -0.198 ± 0.078 |
| ATAAAAGG | 0.192 ± 0.058 |
| AAATGTGC | 0.121 ± 0.067 |
| AGTATACA | 0.175 ± 0.1 |
| GGTCCACA | -0.0698 ± 0.11 |
| CACGCGAA | 0.0636 ± 0.033 |
| CATGCAAG | 0.118 ± 0.015 |
| CCGTAGTC | -0.131 ± 0.045 |
| AACGTGGT | 0.285 ± 0.029 |
| CCGCGAGG | -0.191 ± 0.082 |
| AACAATAG | 0.0278 ± 0.047 |
| ACAAATAT | 0.185 ± 0.027 |
| TAGTATCA | 0.131 ± 0.033 |
| ACGTGATG | 0.294 ± 0.05 |
